About 83,000 compounds went through this panel and 20% of them were active in at least one assay; those are over-represented in the sample as a whole.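 Cell lines were cultured in 96-well plates, exposed to a single compound concentration, and assessed for percent growth 48 hours later.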 The source made the active and inactive calls. The calls were made as follows: active = growth percent below 10; inactive = the rest.
Columns and labels:
Experiment in all cases: NCI-60 one-dose screen, 48 h (100 = growth as untreated, 0 = no growth, -100 = all killed)
Conditions in all cases: 10 µM
T-47D breast = tested on: T-47D breast
BT-549 breast = tested on: BT-549 breast
MDA-MB-435 melanoma = tested on: MDA-MB-435 melanoma
SW-620 colon = tested on: SW-620 colon
MCF7 breast = tested on: MCF7 breast
HCT-116 colon = tested on: HCT-116 colon
HCC-2998 colon = tested on: HCC-2998 colon
KM12 colon = tested on: KM12 colon

Measured: growth

CN(C)c1ccc2c(c1)OC(N)=C(C#N)C2c1ccc2c(c1)CCO2 (stereo unspecified)
inactive: T-47D breast 66.8% | BT-549 breast 16.7% | SW-620 colon 31.9% | MCF7 breast 16.9% | HCC-2998 colon 36.8% | KM12 colon 24.2%
active: MDA-MB-435 melanoma 0.989% | HCT-116 colon 5.3%

CCOc1ccc2c(c1)CC[C@@H]1[C@@H]2CC[C@]2(C)[C@@H](O)[C@@H](O)C[C@@H]12
inactive: T-47D breast 93.8% | BT-549 breast 119% | MDA-MB-435 melanoma 90.2% | SW-620 colon 95.9% | MCF7 breast 111% | HCT-116 colon 104% | HCC-2998 colon 108% | KM12 colon 106%

CC(=O)Nc1ccc(Sc2ccc(NC(C)=O)cc2)cc1
inactive: T-47D breast 70.6% | BT-549 breast 95.5% | MDA-MB-435 melanoma 104% | SW-620 colon 104% | MCF7 breast 97.7% | HCT-116 colon 98.5% | HCC-2998 colon 97.2% | KM12 colon 96.5%

CCOC(=O)C(=O)Cc1cccnn1
inactive: T-47D breast 122% | BT-549 breast 101% | MDA-MB-435 melanoma 111% | SW-620 colon 109% | MCF7 breast 95.3% | HCT-116 colon 102% | HCC-2998 colon 112% | KM12 colon 108%

CCOC(=O)c1sc(Nc2ncccn2)nc1-c1ccccn1
inactive: T-47D breast 41.8% | BT-549 breast 89.2% | MDA-MB-435 melanoma 103% | SW-620 colon 95.6% | HCT-116 colon 74.2% | HCC-2998 colon 80.7% | KM12 colon 83%
active: MCF7 breast 7.18%

CCN(CC)CCCOC(=O)Nc1ccccc1Cl
inactive: T-47D breast 106% | BT-549 breast 111% | MDA-MB-435 melanoma 105% | SW-620 colon 102% | MCF7 breast 112% | HCT-116 colon 113% | HCC-2998 colon 110% | KM12 colon 111%

O=c1ccc2nc(-c3ccccc3)nn(-c3ccccc3)c-2c1
inactive: BT-549 breast 90.2% | MDA-MB-435 melanoma 24.7% | HCC-2998 colon 100% | KM12 colon 63.1%
active: T-47D breast -36.5% | SW-620 colon -80.5% | MCF7 breast -66.7% | HCT-116 colon -90.7%

O=NN(CC(=O)N/N=C/C=C\c1ccccc1)CC(=O)N/N=C/C=C/c1ccccc1
inactive: T-47D breast 89% | BT-549 breast 123% | MDA-MB-435 melanoma 103% | SW-620 colon 104% | MCF7 breast 69.6% | HCT-116 colon 96.2% | HCC-2998 colon 119% | KM12 colon 109%

COc1c(-c2c3sc(=O)[nH]c3nc3c2c(=O)[nH]n3C(C)C)cc2c(c1OC)OCO2
inactive: T-47D breast 98.6% | BT-549 breast 84.6% | MDA-MB-435 melanoma 90.9% | SW-620 colon 108% | MCF7 breast 106% | HCT-116 colon 101% | HCC-2998 colon 107% | KM12 colon 101%

CC(CNC(Cc1ccccc1)c1ccccc1)NC(Cc1ccccc1)c1ccccc1 (stereo unspecified)
inactive: T-47D breast 14.6% | BT-549 breast 60.9% | MDA-MB-435 melanoma 63.4% | SW-620 colon 26.4% | HCT-116 colon 13.2% | HCC-2998 colon 20.1% | KM12 colon 22.2%
active: MCF7 breast 8.12%

CCC(O)c1ccc(Br)cc1NC(=O)c1cccc(Cl)c1 (stereo unspecified)
inactive: T-47D breast 20.8% | BT-549 breast 42.7% | MDA-MB-435 melanoma 16.9% | SW-620 colon 13.8% | MCF7 breast 14.4% | HCT-116 colon 20.7% | HCC-2998 colon 19.1% | KM12 colon 26.3%

NC1CCC(Nc2nc(NCc3ccc(-c4ccccc4O)nc3)c3ncn(C4CCCC4)c3n2)CC1 (stereo unspecified)
active: T-47D breast -34.2% | BT-549 breast -28% | MDA-MB-435 melanoma -81.5% | SW-620 colon 0.393% | MCF7 breast -62.4% | HCT-116 colon -55.8% | HCC-2998 colon -73.3% | KM12 colon -16.2%

COc1ccc(-c2ccc(-c3ccc(C(=N)N)c(F)c3)s2)cc1
active: T-47D breast -64% | BT-549 breast -91.7% | MDA-MB-435 melanoma -79.5% | SW-620 colon -91% | MCF7 breast -70.6% | HCT-116 colon -82.6% | HCC-2998 colon -83.9% | KM12 colon -94.9%

Cc1ccc(NS(=O)(=O)c2ccccc2)c(NS(=O)(=O)c2ccccc2)c1
inactive: T-47D breast 101% | BT-549 breast 104% | MDA-MB-435 melanoma 106% | SW-620 colon 95.1% | MCF7 breast 104% | HCT-116 colon 93.7% | HCC-2998 colon 106% | KM12 colon 103%

O=C(NCCCl)c1cc(Cl)cc(Cl)c1
inactive: T-47D breast 93.6% | BT-549 breast 105% | MDA-MB-435 melanoma 99.9% | SW-620 colon 112% | MCF7 breast 96.2% | HCT-116 colon 110% | HCC-2998 colon 102% | KM12 colon 107%

O=c1[nH]c(=O)n(C2C[C@@H](O)[C@@H](CO)O2)cc1F (stereo partly specified)
inactive: T-47D breast 54.3% | MDA-MB-435 melanoma 37.1% | SW-620 colon 55.9% | MCF7 breast 20.7% | HCT-116 colon 16.8% | KM12 colon 33.4%
active: BT-549 breast 1.4% | HCC-2998 colon -6.77%

CC(C)c1[nH]nc2c(NCc3ccc(-c4ccccn4)cc3)nc(SCCN)nc12
active: T-47D breast -15.6% | BT-549 breast -32% | MDA-MB-435 melanoma -39.6% | SW-620 colon 5.99% | MCF7 breast 1.59% | HCT-116 colon 5.28% | HCC-2998 colon -22.9% | KM12 colon 5.47%

COc1ccc(C(=O)/C=C/c2cc(-c3ccc4c(c3)OCO4)n[nH]2)cc1OC
inactive: T-47D breast 43.8% | BT-549 breast 41.4% | MDA-MB-435 melanoma 73.5% | SW-620 colon 36.4% | MCF7 breast 27.2% | HCT-116 colon 18.4% | HCC-2998 colon 91.3% | KM12 colon 54.1%

CCc1ccc(-c2nnc(COc3ccc(-c4nc5ccc(C)cc5[nH]4)cc3OC)o2)cc1
inactive: T-47D breast 15% | BT-549 breast 38.8% | MDA-MB-435 melanoma 36.8% | SW-620 colon 86.7% | MCF7 breast 30.6% | HCT-116 colon 37.1% | HCC-2998 colon 97.9% | KM12 colon 50.9%

c1ccc(CC(NCCNC(Cc2ccccc2)c2ccccc2)c2ccccc2)cc1 (stereo unspecified)
active: SW-620 colon 5.83% | MCF7 breast -7.95% | HCT-116 colon -25.3% | HCC-2998 colon 3.25%
inactive: T-47D breast 13.9% | BT-549 breast 56.6% | MDA-MB-435 melanoma 38% | KM12 colon 16.3%

CC1=CSC2=NC(c3ccc(Cl)c(Cl)c3)=CC(c3ccc(Cl)cc3)N12 (stereo unspecified)
inactive: T-47D breast 21.3% | MDA-MB-435 melanoma 10.4% | SW-620 colon 26.4% | MCF7 breast 54.3% | HCC-2998 colon 100% | KM12 colon 56.8%
active: BT-549 breast 7.99% | HCT-116 colon 3.71%

CN(C)Cc1cccs1
inactive: T-47D breast 83.9% | BT-549 breast 96.6% | MDA-MB-435 melanoma 118% | SW-620 colon 108% | MCF7 breast 103% | HCT-116 colon 89% | HCC-2998 colon 96.6% | KM12 colon 101%

COc1ccc(Nc2nc(NCc3ccccc3)c3ccccc3n2)cc1
inactive: T-47D breast 45.6% | BT-549 breast 82.9% | MDA-MB-435 melanoma 84.2% | SW-620 colon 68.2% | MCF7 breast 67.4% | HCT-116 colon 29.8% | HCC-2998 colon 91.5% | KM12 colon 80.7%

COCCNCC(O)Cn1c2ccc(Cl)cc2c2cc(Cl)ccc21 (stereo unspecified)
active: T-47D breast -15.8% | MDA-MB-435 melanoma -83.1% | SW-620 colon 2.98% | MCF7 breast -64.8% | HCT-116 colon -5.18% | HCC-2998 colon -30.1%
inactive: BT-549 breast 11.2% | KM12 colon 10.9%

COc1cc(-c2nc3cc(Cl)c(Cl)cc3[nH]2)ccc1OCC(=O)NN
inactive: T-47D breast 66.9% | BT-549 breast 95% | MDA-MB-435 melanoma 63.6% | SW-620 colon 80.9% | MCF7 breast 73.4% | HCT-116 colon 96.1% | HCC-2998 colon 103% | KM12 colon 64.6%

Fc1cc(-c2ncc(-c3cc(F)c(F)c(F)c3)c(NC3CCCCCC3)n2)cc(F)c1F
inactive: T-47D breast 102% | BT-549 breast 103% | MDA-MB-435 melanoma 96.8% | SW-620 colon 96.9% | MCF7 breast 90.8% | HCT-116 colon 101% | HCC-2998 colon 127% | KM12 colon 101%

CC(=O)OCC(COC(C)=O)(COC(C)=O)COC(C)=O
inactive: BT-549 breast 112% | MDA-MB-435 melanoma 111% | SW-620 colon 108% | MCF7 breast 93.8% | HCT-116 colon 111% | HCC-2998 colon 101% | KM12 colon 102%
active: T-47D breast -11.3%

From PubChem BioAssay (NCI)
